Of roughly 7,900 targets only a part is listed; those with a hit were picked by preference. About 0.6% of all pairs of compound and target were hits. Unmarked numbers belong to inactive results.
Compound: CN1CCC(CNc2ccc3ncc(-c4cccc(OC(F)(F)F)c4)n3n2)CC1
Assay: log2 fold change, soluble protein after heating vs DMSO (PISA); higher = thermal stabilisation; K562 cells, 10 uM, 30 min; active = over 0.2 and 3.5 SD of the protein, either way, in both replicates (recomputed)
Procedure, shortened: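 K562 cells (2×10^6 cells/mL) were treated with 10 μM compound for 30 min, and aliquots were heated for 3 min over 48°C-58°C. Pooled aliquots were extracted in PBS with 0.5% NP-40 at 4°C, and the supernatant after 21,000xg for 90 min was measured by TMTpro 16plex LC-MS/MS with channel sums equalised. Reported thermal stability, relative to control samples and from duplicates, is a log2 fold change.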

UniProt Q10713, sequence (Q10713 whole entry, looked up): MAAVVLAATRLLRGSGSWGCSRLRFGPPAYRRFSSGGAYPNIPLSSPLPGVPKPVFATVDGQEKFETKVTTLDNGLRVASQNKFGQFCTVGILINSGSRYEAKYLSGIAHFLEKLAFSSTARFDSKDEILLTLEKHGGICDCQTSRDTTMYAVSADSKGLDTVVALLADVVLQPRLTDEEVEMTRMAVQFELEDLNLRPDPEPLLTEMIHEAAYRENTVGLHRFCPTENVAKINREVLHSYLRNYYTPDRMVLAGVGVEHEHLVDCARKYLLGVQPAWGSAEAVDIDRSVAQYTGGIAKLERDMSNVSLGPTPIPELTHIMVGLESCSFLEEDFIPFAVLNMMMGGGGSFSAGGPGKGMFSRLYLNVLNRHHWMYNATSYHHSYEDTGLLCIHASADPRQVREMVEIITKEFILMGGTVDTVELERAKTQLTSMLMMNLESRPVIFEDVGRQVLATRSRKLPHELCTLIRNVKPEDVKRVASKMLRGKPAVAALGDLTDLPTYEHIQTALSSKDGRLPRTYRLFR
UniProt Q93096, sequence (Q93096 whole entry, looked up): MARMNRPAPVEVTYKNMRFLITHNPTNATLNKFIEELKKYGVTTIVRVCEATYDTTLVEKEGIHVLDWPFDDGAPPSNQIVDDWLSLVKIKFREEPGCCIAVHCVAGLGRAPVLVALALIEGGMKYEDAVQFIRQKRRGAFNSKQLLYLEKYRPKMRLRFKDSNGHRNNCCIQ
UniProt Q99541, sequence (Q99541 whole entry, looked up): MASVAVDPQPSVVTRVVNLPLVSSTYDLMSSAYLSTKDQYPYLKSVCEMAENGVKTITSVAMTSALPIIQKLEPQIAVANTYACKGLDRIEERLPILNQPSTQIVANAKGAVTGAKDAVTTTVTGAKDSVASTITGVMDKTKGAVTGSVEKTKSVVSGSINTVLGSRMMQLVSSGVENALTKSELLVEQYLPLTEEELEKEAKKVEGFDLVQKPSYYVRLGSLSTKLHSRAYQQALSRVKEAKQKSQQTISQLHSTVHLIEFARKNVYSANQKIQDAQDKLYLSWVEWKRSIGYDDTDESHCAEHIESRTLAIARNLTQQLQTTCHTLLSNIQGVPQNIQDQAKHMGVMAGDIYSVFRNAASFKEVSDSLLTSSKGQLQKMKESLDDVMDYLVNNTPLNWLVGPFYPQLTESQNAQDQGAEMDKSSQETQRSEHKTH
UniProt Q9BTU6, sequence (Q9BTU6 whole entry, looked up): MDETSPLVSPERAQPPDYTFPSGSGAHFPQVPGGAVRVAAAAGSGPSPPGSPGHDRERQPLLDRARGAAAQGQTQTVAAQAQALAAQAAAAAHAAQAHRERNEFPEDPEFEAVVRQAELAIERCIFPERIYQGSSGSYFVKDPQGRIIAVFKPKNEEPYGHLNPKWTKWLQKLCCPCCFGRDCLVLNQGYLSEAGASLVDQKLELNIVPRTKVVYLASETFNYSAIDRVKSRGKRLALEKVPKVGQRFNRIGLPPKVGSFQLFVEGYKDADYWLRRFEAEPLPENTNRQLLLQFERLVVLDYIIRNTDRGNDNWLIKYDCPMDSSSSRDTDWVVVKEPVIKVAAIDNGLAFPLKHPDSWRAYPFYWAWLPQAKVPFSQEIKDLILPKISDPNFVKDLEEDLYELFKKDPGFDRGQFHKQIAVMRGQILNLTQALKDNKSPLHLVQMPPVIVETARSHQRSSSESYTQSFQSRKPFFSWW
UniProt O15305, sequence (O15305 whole entry, looked up): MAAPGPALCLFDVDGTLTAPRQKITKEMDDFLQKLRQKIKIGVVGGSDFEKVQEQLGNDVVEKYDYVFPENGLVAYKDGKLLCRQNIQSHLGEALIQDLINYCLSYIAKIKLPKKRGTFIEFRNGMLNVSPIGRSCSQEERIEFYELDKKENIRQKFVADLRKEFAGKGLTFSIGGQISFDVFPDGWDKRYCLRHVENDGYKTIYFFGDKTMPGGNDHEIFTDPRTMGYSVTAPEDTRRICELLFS
UniProt P31321, sequence (P31321 whole entry, looked up): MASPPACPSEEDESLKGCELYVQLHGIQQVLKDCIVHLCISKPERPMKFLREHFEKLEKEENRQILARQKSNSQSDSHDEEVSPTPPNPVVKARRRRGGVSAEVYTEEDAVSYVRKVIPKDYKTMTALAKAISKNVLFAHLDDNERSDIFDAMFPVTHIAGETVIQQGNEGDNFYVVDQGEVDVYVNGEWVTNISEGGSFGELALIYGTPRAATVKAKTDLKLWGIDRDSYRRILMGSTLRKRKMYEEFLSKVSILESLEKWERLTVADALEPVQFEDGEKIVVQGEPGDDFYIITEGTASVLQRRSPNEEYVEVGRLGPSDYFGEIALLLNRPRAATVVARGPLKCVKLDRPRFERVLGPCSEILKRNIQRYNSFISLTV
UniProt Q5JVF3, sequence (Q5JVF3 whole entry, looked up): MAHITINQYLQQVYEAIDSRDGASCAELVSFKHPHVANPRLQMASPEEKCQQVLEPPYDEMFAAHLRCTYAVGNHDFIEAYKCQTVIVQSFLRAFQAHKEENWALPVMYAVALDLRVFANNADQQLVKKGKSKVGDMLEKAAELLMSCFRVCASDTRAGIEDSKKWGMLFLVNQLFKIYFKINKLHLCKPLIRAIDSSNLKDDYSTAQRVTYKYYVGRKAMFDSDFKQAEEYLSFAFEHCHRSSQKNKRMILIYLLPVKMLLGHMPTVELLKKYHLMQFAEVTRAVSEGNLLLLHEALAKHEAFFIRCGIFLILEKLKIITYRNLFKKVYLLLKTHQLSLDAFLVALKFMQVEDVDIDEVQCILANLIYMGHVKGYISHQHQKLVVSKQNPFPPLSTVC
UniProt Q96A00, sequence (Q96A00 whole entry, looked up): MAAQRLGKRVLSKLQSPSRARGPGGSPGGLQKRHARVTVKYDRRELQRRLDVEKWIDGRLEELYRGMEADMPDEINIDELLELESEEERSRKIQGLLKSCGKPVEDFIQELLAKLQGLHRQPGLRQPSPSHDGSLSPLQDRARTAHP
UniProt Q9Y3E5, sequence (Q9Y3E5 whole entry, looked up): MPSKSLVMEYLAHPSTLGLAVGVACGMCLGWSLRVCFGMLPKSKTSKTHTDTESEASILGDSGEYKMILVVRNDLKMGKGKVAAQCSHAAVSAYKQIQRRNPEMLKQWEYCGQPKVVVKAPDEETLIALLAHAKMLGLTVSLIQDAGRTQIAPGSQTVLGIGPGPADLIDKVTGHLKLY
UniProt Q15172, sequence (Q15172 whole entry, looked up): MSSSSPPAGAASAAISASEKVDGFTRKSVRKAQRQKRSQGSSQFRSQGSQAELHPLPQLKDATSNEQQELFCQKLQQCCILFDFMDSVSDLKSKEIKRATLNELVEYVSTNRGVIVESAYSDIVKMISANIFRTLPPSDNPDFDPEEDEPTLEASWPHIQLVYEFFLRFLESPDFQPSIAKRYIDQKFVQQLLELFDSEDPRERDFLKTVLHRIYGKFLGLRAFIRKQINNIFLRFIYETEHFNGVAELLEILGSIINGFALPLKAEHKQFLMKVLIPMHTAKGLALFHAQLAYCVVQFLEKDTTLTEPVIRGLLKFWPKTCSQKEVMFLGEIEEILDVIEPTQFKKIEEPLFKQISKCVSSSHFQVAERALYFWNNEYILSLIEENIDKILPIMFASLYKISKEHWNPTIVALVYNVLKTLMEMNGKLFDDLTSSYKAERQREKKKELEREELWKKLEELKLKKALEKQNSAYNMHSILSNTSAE
UniProt Q01970, sequence (Q01970 whole entry, looked up): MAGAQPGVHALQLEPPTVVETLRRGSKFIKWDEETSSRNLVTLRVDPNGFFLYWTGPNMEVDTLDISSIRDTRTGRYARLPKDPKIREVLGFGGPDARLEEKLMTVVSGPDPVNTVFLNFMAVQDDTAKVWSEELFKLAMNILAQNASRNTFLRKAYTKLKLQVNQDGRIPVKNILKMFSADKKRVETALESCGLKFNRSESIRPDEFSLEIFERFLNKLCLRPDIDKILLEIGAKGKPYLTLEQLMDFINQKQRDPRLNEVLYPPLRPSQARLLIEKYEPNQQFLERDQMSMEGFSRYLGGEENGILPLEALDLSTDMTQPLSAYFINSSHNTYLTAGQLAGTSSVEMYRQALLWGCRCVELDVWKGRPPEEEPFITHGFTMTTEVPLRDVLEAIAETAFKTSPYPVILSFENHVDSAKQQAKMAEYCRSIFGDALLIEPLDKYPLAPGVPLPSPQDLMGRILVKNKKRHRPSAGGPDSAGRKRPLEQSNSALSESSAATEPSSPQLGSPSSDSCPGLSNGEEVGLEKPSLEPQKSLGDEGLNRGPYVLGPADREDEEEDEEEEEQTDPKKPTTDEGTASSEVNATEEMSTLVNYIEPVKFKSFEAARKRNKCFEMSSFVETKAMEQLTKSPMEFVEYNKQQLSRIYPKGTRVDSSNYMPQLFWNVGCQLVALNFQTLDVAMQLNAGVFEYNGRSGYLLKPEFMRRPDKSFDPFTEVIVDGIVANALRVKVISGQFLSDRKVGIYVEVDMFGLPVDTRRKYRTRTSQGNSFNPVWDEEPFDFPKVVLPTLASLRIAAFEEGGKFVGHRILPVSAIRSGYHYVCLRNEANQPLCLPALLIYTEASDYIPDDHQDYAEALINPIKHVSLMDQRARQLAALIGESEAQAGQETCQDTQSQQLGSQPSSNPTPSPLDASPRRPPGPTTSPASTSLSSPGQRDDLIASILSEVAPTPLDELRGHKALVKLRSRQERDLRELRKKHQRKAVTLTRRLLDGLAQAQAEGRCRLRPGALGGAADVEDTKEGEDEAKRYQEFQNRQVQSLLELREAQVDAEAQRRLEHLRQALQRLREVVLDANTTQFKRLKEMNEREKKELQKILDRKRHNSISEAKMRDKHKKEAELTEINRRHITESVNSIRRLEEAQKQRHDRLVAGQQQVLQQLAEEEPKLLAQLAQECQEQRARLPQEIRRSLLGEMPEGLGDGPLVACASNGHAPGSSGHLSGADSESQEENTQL
UniProt Q9Y2Y1, sequence (Q9Y2Y1 whole entry, looked up): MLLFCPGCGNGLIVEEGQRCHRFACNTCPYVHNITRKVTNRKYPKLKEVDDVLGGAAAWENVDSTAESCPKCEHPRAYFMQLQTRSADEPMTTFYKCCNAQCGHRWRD

Target	log2 fold change
POLR2M (UniProt P0CAP2)	0.037
PCID2 (UniProt Q5JVF3)	-0.086
PMPCA (UniProt Q10713)	0.138
POLA1 (UniProt P09884)	-0.163
PDE2A (UniProt O00408)	-0.091
PDCD4 (UniProt Q53EL6)	0.011
PURA (UniProt Q00577)	0.441
PPP1R14A (UniProt Q96A00)	-0.091
PMM2 (UniProt O15305)	-0.049
PTRH2 (UniProt Q9Y3E5)	0.018
PPP2R5E (UniProt Q16537)	-0.99 (active)
PFAS (UniProt O15067)	-0.001
PPP2R5A (UniProt Q15172)	-0.305 (active)
PHKG2 (UniProt P15735)	-0.156
PKM (UniProt P14618)	-0.017
PSMD12 (UniProt O00232)	0.062
PRKAR1B (UniProt P31321)	0.43 (active)
POLR2K (UniProt P53803)	0.05
PLCB3 (UniProt Q01970)	-0.246 (active)
PLIN2 (UniProt Q99541)	-0.699 (active)
POTEI (UniProt P0CG38)	0.035
PTP4A1 (UniProt Q93096)	0.022
PI4K2A (UniProt Q9BTU6)	-0.146
POLR3K (UniProt Q9Y2Y1)	-0.01

Source: the supplement of paper PMC10849652
